# Values joined by “and” are separate entries in the source; they are usually repeats but may differ in a detail not shown here. Equal values may be shown once. Records with an inconclusive call do not appear. Entries that show only a call come without a potency. Active and inactive are the calls of the source. The call rests on the fitted dose curve; in most records, active means well fitted cell-killing curve with a large enough effect in the repeat runs; inconclusive means weak or mixed curves, or effect the other way; inactive means flat fitted curve, though single readings scatter.
# Assay: qHTS RealTime-Glo MT Cell Viability Assay in HEK293 cells - 8 hour (AID 1224887); further: nearly all actives have a fitted effect of over 50% in size; on activity change, negative = cytotoxicity: top concentration of the series differs between compounds
# Details: RealTime-Glo luminescence; series mostly up to 76.8 µM; activity change, negative = cytotoxicity: at the top concentration
# Text: U.S. Tox21 Program National Center for Advancing Translational Sciences [NCATS] NIH Chemical Genomics Center [NCGC] U.S. Environmental Protection Agency [EPA] National Institutes of Environmental Health Sciences [NIEHS] National Toxicology Program [NTP] U.S. Food and Drug Administration [FDA] Tox21 Assay Overview: Measure of cell viability is critical in the cell-base assay. Analysis of cell viability is necessary for the characterization of cell responses to cytotoxic drugs and environmental stress. A RealTime-Glo MT Cell Viability Assay to monitor cell viability in real time of continues cell culture during 40 hours of compound treatment was used to screen Tox21 10K library compounds in Hek293 cells. The RealTime-Glo MT Cell Viability Assay is a nonlytic, homogeneous, bioluminescent method to measure cell viability in real time using a simple, plate-based method. The assay involves adding NanoLuc luciferase and a cell-permeant prosubstrate to cells in culture. Viable cells reduce the proprietary prosubstrate to generate a substrate for NanoLuc luciferase. This substrate diffuses from cells into the surrounding culture medium, where it is rapidly used by the NanoLuc Enzyme to produce a luminescent signal. The signal correlates with the number of viable cells, making the assay well suited for cytotoxicity studies.
# Tox21 Assay Protocol Summary: The mixture of Hek293 cell suspension and reagents were dispensed at 600cells/6 ul/well in 1536-well tissue culture treated black solid bottom plates using a Multidrop dispenser. After the assay plates were incubated at a 37 C/5% CO2 incubator for 5 hours, 23 nL of compounds dissolved in DMSO, positive and negative controls was transferred to the assay plate by a pintool work station. The plates were incubated at 37 C for 40 hours. The luminescence intensity were measured at 0h, 8h, 16h, 24h, 32h and 40h time points using ViewLux plate reader during compound treatment.
# Potency means the concentration at half of the fitted maximal effect.
SMILES,Potency,"activity change, negative = cytotoxicity"
Cc1ccc2c(c1)C(=O)OC2=O,inactive,
COc1ccc(C(=O)c2ccccc2O)c(O)c1,,-1.61% [at 35.3 µM] (inactive)
Nc1cc(Cl)c(N)c(Cl)c1,inactive,
COC(=O)CC(=O)OC,inactive,
CC(=O)Oc1c(C)c(C)c2c(c1C)CC[C@@](C)(CCC[C@H](C)CCC[C@H](C)CCCC(C)C)O2,inactive,
C1CN(SSN2CCOCC2)CCO1,inactive,
CC(=O)O[C@]1(C(C)=O)CC[C@H]2[C@@H]3C=C(C)C4=CC(=O)CC[C@]4(C)[C@H]3CC[C@@]21C,,-26.7% (inactive)
CCCCCC1C(=O)CCC1CC(=O)OC (stereo not given),inactive,
C=CCCCCCCCCCC,inactive,
C[C@]12C=CC(=O)C=C1CC[C@H]1[C@@H]3C[C@@H](O)[C@](O)(C(=O)CO)[C@@]3(C)C[C@H](O)[C@@]12F,inactive,
Oc1ccc(C(c2ccc(O)cc2)C(Cl)(Cl)Cl)cc1,,-19.3% (inactive)
CC(C)=CCO,inactive,
CC(=O)OC(C)C,inactive,
CN1CCOCC1,inactive,
CC1(C)OC(=O)NC1=O,inactive,
CC(C)[C@@H]1CC[C@@H](C)CC1=O,inactive,
C=CC(=O)OCCCC,inactive,
CC1(C)C(C=C(Cl)Cl)C1C(=O)OCc1cccc(Oc2ccccc2)c1 (stereo not given),,-24.8% (inactive)
C[C@]12CC[C@@H]3c4ccc(O)cc4CC[C@H]3[C@@H]1CC[C@@H]2O,inactive,
NCCOCCO,inactive,

SMILES,Potency,"activity change, negative = cytotoxicity"
c1ccc2c(c1)ccc1cc3c(ccc4ccccc43)cc12,inactive,
O=C(O)c1cc(=O)[nH]c(=O)[nH]1,inactive,
Cc1ccc([N+](=O)[O-])c(C)c1,,5.51% (inactive)
CC1=CC(C)(C)Nc2ccccc21,inactive,
Cc1ccc(C)c(O)c1,inactive,
c1ccc2c(c1)ccc1ncccc12,inactive,
IC(I)I,inactive,
Cc1ccc(C(C)(C)C)c(O)c1,,-25% (inactive)
CN(C)CCCN1c2ccccc2Sc2ccc(Cl)cc21,30.9 µM (active),
FC(F)(F)C(Cl)Br (stereo not given),inactive,
CCCCCCCCCCC(CO)CCCCCCCC (stereo not given),inactive,
O=C(O)COCCN1CCN(C(c2ccccc2)c2ccc(Cl)cc2)CC1 (stereo not given),inactive,
Brc1nc2ccccc2s1,inactive,
COCCOCCOCCO,inactive,
Cc1ccc(/C(=C\CN2CCCC2)c2ccccn2)cc1,inactive,
CCOC(=O)C(C)Oc1ccc(Oc2cnc3cc(Cl)ccc3n2)cc1 (stereo not given),14.1 µM (active) and 16.3 µM (active),
CCCCCCCC/C=C\CCCCCCCC(=O)O,inactive,
Cc1ccc(S(=O)(=O)O)cc1C,inactive,
Oc1c(Cl)ccc(Cl)c1Cl,inactive,
CC(=O)O[C@]1(C(C)=O)CC[C@H]2[C@@H]3C=C(Cl)C4=CC(=O)CC[C@]4(C)[C@H]3CC[C@@]21C,,-17.1% [at 35.3 µM] (inactive)

# Reference: PubChem BioAssay (Tox21)
